This is part of a sample that, as a whole, favours compounds with a hit. Of some 83,000 tested, about 20% had one in any assay.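 In brief: 96-well plates, 48 h treatment, single concentration, percent growth endpoint.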 Active and inactive are the calls of the source. The calls were made as follows: active = growth percent below 10; inactive = the rest.
What was measured:
Assay in all cases: NCI-60 one-dose screen, 48 h (100 = growth as untreated, 0 = no growth, -100 = all killed)
Details in all cases: 10 µM unless noted
HCT-15 colon = test system: HCT-15 colon
HT29 colon = test system: HT29 colon
SNB-19 CNS = test system: SNB-19 CNS
U251 CNS = test system: U251 CNS
PC-3 prostate = test system: PC-3 prostate
SK-MEL-5 melanoma = test system: SK-MEL-5 melanoma
UACC-62 melanoma = test system: UACC-62 melanoma
LOX IMVI melanoma = test system: LOX IMVI melanoma
SK-MEL-28 melanoma = test system: SK-MEL-28 melanoma
SK-MEL-2 melanoma = test system: SK-MEL-2 melanoma
EKVX NSCLC = test system: EKVX NSCLC
SN12C renal = test system: SN12C renal
UO-31 renal = test system: UO-31 renal
TK-10 renal = test system: TK-10 renal
ACHN renal = test system: ACHN renal
A498 renal = test system: A498 renal
MOLT-4 leukemia = test system: MOLT-4 leukemia
CCRF-CEM leukemia = test system: CCRF-CEM leukemia
CAKI-1 renal = test system: CAKI-1 renal

Measured: growth

O=C(N/N=C/C=C\c1ccccc1)C(=O)N/N=C/C=C/c1ccccc1
inactive: HCT-15 colon 108% | HT29 colon 110% | SNB-19 CNS 120% | U251 CNS 107% | PC-3 prostate 109% | SK-MEL-5 melanoma 110% | UACC-62 melanoma 114% | LOX IMVI melanoma 94% | SK-MEL-28 melanoma 115% | SK-MEL-2 melanoma 109% | EKVX NSCLC 111% | SN12C renal 92.6% | UO-31 renal 91.3% | TK-10 renal 104% | ACHN renal 125% | A498 renal 127% | MOLT-4 leukemia 109%

COc1ccc(-c2nc(SCCC(C)C)nc(Nc3ccc(F)c(Cl)c3)c2C#N)cc1
inactive: HCT-15 colon 84.9% | HT29 colon 75.9% | SNB-19 CNS 77.9% | U251 CNS 33.7% | PC-3 prostate 80% | SK-MEL-5 melanoma 94.1% | UACC-62 melanoma 97.5% | LOX IMVI melanoma 76.4% | SK-MEL-28 melanoma 105% | SK-MEL-2 melanoma 120% | EKVX NSCLC 55.7% | SN12C renal 56.7% | UO-31 renal 56.6% | TK-10 renal 62.6% | ACHN renal 47.8% | A498 renal 76.8% | CCRF-CEM leukemia 71% | MOLT-4 leukemia 86.1%

O=C1/C(=C/c2ccc(Cl)cc2)CN(C(=O)CCN2CCC(=NO)CC2)C/C1=C\c1ccc(Cl)cc1
active: HCT-15 colon -90.9% | HT29 colon -71.8% | SNB-19 CNS -93.2% | U251 CNS -91.1% | PC-3 prostate -55.2% | SK-MEL-5 melanoma -84.8% | UACC-62 melanoma -75.4% | LOX IMVI melanoma -92.7% | SK-MEL-28 melanoma -89.7% | SK-MEL-2 melanoma -68.4% | EKVX NSCLC -46.5% | SN12C renal -75.2% | UO-31 renal -92.5% | ACHN renal -61.5% | CAKI-1 renal -73.9% | A498 renal -59.8% | CCRF-CEM leukemia -23.3% | MOLT-4 leukemia -12.4%

COc1ccc(-c2nc(/C=C3/C(=O)Nc4ccc(F)cc43)c3ccccn23)cc1
inactive: HCT-15 colon 107% | HT29 colon 103% | SNB-19 CNS 101% | U251 CNS 88.3% | PC-3 prostate 108% | SK-MEL-5 melanoma 102% | UACC-62 melanoma 106% | LOX IMVI melanoma 92.7% | SK-MEL-28 melanoma 105% | SK-MEL-2 melanoma 112% | EKVX NSCLC 123% | SN12C renal 106% | UO-31 renal 97% | TK-10 renal 116% | ACHN renal 96.5% | CAKI-1 renal 98.2% | CCRF-CEM leukemia 93.9% | MOLT-4 leukemia 91.8%

c1ccc(Nc2nc(Nc3ccccc3)nc(Nc3ccccc3)n2)cc1
inactive: HCT-15 colon 82.9% | HT29 colon 75.3% | SNB-19 CNS 98.3% | U251 CNS 91.4% | PC-3 prostate 79.7% | SK-MEL-5 melanoma 78% | UACC-62 melanoma 83% | LOX IMVI melanoma 82.7% | SK-MEL-28 melanoma 79% | SK-MEL-2 melanoma 85.8% | EKVX NSCLC 77.9% | SN12C renal 100% | UO-31 renal 55.5% | TK-10 renal 74.6% | ACHN renal 91.9% | CAKI-1 renal 85% | A498 renal 79% | MOLT-4 leukemia 65.7%

O=C(NS(=O)(=O)c1ccc2ccccc2c1)n1cc(-c2ccncc2)c(-c2ccc(Cl)c(O)c2)n1
active: SK-MEL-2 melanoma -2.83%
inactive: HCT-15 colon 82.1% | HT29 colon 70.3% | SNB-19 CNS 109% | U251 CNS 84.5% | PC-3 prostate 74.2% | SK-MEL-5 melanoma 77.5% | UACC-62 melanoma 15.5% | LOX IMVI melanoma 49.9% | SK-MEL-28 melanoma 54.6% | EKVX NSCLC 65.5% | SN12C renal 68.8% | UO-31 renal 56.4% | ACHN renal 49.6% | CAKI-1 renal 96.2% | A498 renal 87.7% | CCRF-CEM leukemia 74.1% | MOLT-4 leukemia 78.9%

O=C(CSc1nc2ccccc2[nH]1)c1ccc(N2CCOCC2)cc1
inactive: HCT-15 colon 99.4% | HT29 colon 113% | SNB-19 CNS 98.7% | U251 CNS 103% | PC-3 prostate 100% | SK-MEL-5 melanoma 105% | UACC-62 melanoma 97.1% | LOX IMVI melanoma 94.8% | SK-MEL-28 melanoma 114% | SK-MEL-2 melanoma 113% | EKVX NSCLC 80.4% | SN12C renal 105% | UO-31 renal 85.5% | TK-10 renal 118% | ACHN renal 105% | A498 renal 85.8% | CCRF-CEM leukemia 103%

CCCCCCCCCCCCNC(=O)[C@H]1CSC(c2cc3ccccc3s2)N1 (some centres not stated)
active: HCT-15 colon -34.1% | HT29 colon -8.26% | U251 CNS -78.9% | PC-3 prostate -17.4% | UACC-62 melanoma -76.2% | LOX IMVI melanoma -85.7% | SK-MEL-28 melanoma -89% | SK-MEL-2 melanoma -45.7% | EKVX NSCLC -59.6% | SN12C renal -16.1% | UO-31 renal -82.6% | TK-10 renal -78.7% | MOLT-4 leukemia -63.3%
inactive: SNB-19 CNS 51.2% | SK-MEL-5 melanoma 57.9% | ACHN renal 17.5% | CAKI-1 renal 74.7% | A498 renal 98.9%

CN(CCCCN(C[C@H]1Cc2ncccc2CN1)[C@H]1CCCc2cccnc21)C1CCC(F)(F)CC1
inactive: HCT-15 colon 70.4% | HT29 colon 82.3% | SNB-19 CNS 90.5% | U251 CNS 81.6% | PC-3 prostate 83.8% | SK-MEL-5 melanoma 104% | UACC-62 melanoma 98.2% | LOX IMVI melanoma 93.3% | SK-MEL-28 melanoma 106% | SK-MEL-2 melanoma 94.6% | EKVX NSCLC 87.4% | SN12C renal 86.1% | UO-31 renal 67.6% | TK-10 renal 82.4% | ACHN renal 102% | CAKI-1 renal 73.9% | A498 renal 99.4% | MOLT-4 leukemia 91.4%

CCCCN(CCCC)c1ccc(C(=N)c2ccc(N(CCCC)CCCC)cc2)cc1
active: HCT-15 colon -91.9% | HT29 colon -81.1% | SNB-19 CNS -82.8% | U251 CNS -92.9% | PC-3 prostate -94.4% | SK-MEL-5 melanoma -97% | UACC-62 melanoma -81.6% | LOX IMVI melanoma -97.2% | SK-MEL-28 melanoma 9.39% | SK-MEL-2 melanoma -79.1% | EKVX NSCLC -13.9% | SN12C renal -94.1% | UO-31 renal -71.1% | TK-10 renal -83.9% | ACHN renal -100% | A498 renal -25.7%

Cc1nc2ncccc2nc1Nc1ccc(S(=O)(=O)Nc2cncs2)cc1
inactive: HCT-15 colon 115% | HT29 colon 101% | SNB-19 CNS 111% | U251 CNS 97.7% | PC-3 prostate 86.6% | SK-MEL-5 melanoma 101% | UACC-62 melanoma 88.8% | LOX IMVI melanoma 83.5% | SK-MEL-28 melanoma 110% | SK-MEL-2 melanoma 103% | EKVX NSCLC 88.2% | SN12C renal 82.7% | UO-31 renal 58.8% | TK-10 renal 101% | ACHN renal 99.7% | A498 renal 118% | CCRF-CEM leukemia 100% | MOLT-4 leukemia 99.4%

COc1ccc(N=Cc2c(O)ccc3c2oc2cc(Cl)c(O)c(Cl)c23)cc1
inactive: HCT-15 colon 86.6% | HT29 colon 105% | SNB-19 CNS 104% | U251 CNS 87.8% | PC-3 prostate 103% | SK-MEL-5 melanoma 96.3% | UACC-62 melanoma 84.2% | LOX IMVI melanoma 64.5% | SK-MEL-28 melanoma 141% | EKVX NSCLC 108% | SN12C renal 102% | UO-31 renal 103% | TK-10 renal 120% | ACHN renal 96.2% | A498 renal 107% | CCRF-CEM leukemia 77.9% | MOLT-4 leukemia 89.1%
active: SK-MEL-2 melanoma -1.58%

CCOc1cc2c(Cl)ncnc2c(OCC)c1OCC
active: UO-31 renal -17.7%
inactive: HCT-15 colon 55.1% | HT29 colon 78.4% | SNB-19 CNS 97.3% | U251 CNS 82.6% | PC-3 prostate 18.1% | SK-MEL-5 melanoma 77.4% | UACC-62 melanoma 64.3% | LOX IMVI melanoma 83.1% | SK-MEL-28 melanoma 58.1% | SK-MEL-2 melanoma 52.2% | EKVX NSCLC 88.4% | SN12C renal 94% | TK-10 renal 105% | ACHN renal 60.1% | A498 renal 91.1% | CCRF-CEM leukemia 11.2% | MOLT-4 leukemia 21.7%

CCCCCCCCN(CCCCCCCC)CCCCCCNc1cc(OC)cc2cccnc12
inactive: HCT-15 colon 109% | HT29 colon 28.1% | SNB-19 CNS 94.1% | U251 CNS 84.9% | PC-3 prostate 67.2% | SK-MEL-5 melanoma 103% | UACC-62 melanoma 110% | LOX IMVI melanoma 32.3% | SK-MEL-28 melanoma 106% | SK-MEL-2 melanoma 105% | EKVX NSCLC 87.4% | SN12C renal 63.4% | UO-31 renal 55.2% | TK-10 renal 118% | ACHN renal 91.4% | CAKI-1 renal 72% | A498 renal 110% | MOLT-4 leukemia 50%

CCCCCCCCCCCCNC(=O)[C@H]1CSC(c2cc(Br)cs2)N1 (some centres not stated)
active: HCT-15 colon 3.37% | HT29 colon 0.836% | U251 CNS -52.6% | PC-3 prostate -35% | UACC-62 melanoma -84.5% | LOX IMVI melanoma -86.4% | SK-MEL-28 melanoma -82% | SK-MEL-2 melanoma -58.7% | EKVX NSCLC -64% | SN12C renal -53.5% | UO-31 renal -76% | CCRF-CEM leukemia -42.1% | MOLT-4 leukemia -59.8%
inactive: SNB-19 CNS 74.5% | SK-MEL-5 melanoma 53.4% | ACHN renal 14.3% | CAKI-1 renal 77.9% | A498 renal 76.8%

Cc1ccc(S(=O)(=O)NCCNc2nccc(-c3c(-c4cccc(N)c4)nc4sccn34)n2)cc1
inactive: HCT-15 colon 92.1% | HT29 colon 91.7% | SNB-19 CNS 104% | U251 CNS 101% | PC-3 prostate 84.5% | SK-MEL-5 melanoma 84.6% | UACC-62 melanoma 79.4% | LOX IMVI melanoma 95% | SK-MEL-28 melanoma 107% | SK-MEL-2 melanoma 109% | EKVX NSCLC 83.5% | SN12C renal 81% | UO-31 renal 70.9% | TK-10 renal 116% | ACHN renal 86.4% | A498 renal 92.4% | CCRF-CEM leukemia 95.8% | MOLT-4 leukemia 88%

CCOC(=O)C1C(=O)C=C(c2ccc(OC)cc2)CC1c1sc(N(C)Cc2ccccc2)nc1Cl (configuration not stated)
inactive: HCT-15 colon 93.3% | HT29 colon 88.1% | SNB-19 CNS 74.1% | U251 CNS 84.8% | PC-3 prostate 62.9% | SK-MEL-5 melanoma 81% | UACC-62 melanoma 46.1% | LOX IMVI melanoma 92.1% | SK-MEL-28 melanoma 93.7% | SK-MEL-2 melanoma 74.3% | EKVX NSCLC 82.4% | SN12C renal 79.8% | UO-31 renal 54.2% | ACHN renal 73.8% | CAKI-1 renal 76.7% | A498 renal 93.6% | CCRF-CEM leukemia 86.5% | MOLT-4 leukemia 61.5%
